This note sets out measurements from PubChem BioAssay (NCATS).

Inconclusive results are not listed. Activity calls are given as the source filed them. The call rests on the fitted dose curve; in most records, active means well fitted curve in the direction sought with a large enough effect; inconclusive means small, poorly fitted or top-dose-only effect, or another doubt; inactive means no such curve, though single readings can be large; an effect the other way counts as inactive or inconclusive.

Assay [1] in a line: qHTS assay for measurement of the activity of small molecule inhibitors on Zika virus induced Caspase-3 activity in human iPSC derived neural progenitor cells (hNPCs) (AID 1224857). Further: nearly all actives have a fitted effect of over 65% in size. The note with it: hNPCs ZIKV-induced caspase-3/7, Caspase-Glo luminescence, 6 h; series mostly up to 45.7 µM. The method in brief:
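Caspase-3/7 induction by a 6-hour ZIKV infection was quantified with a luminescent Caspase-Glo 3/7 reagent incubated 30 minutes at room temperature. Compounds were preincubated with hNPCs for 1 hour; inhibition was calculated against uninfected and infected control wells.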

The nature of assay [2]: qHTS assay for measurement of the activity of small molecule inhibitors on Zika virus induced Caspase-3 activity in human astrocytoma cells (AID 1224859). To be noted: SNB-19 ZIKV-induced caspase-3/7, luminescence, 6 h; series mostly up to 45.7 µM. In short, it runs like this: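 In SNB-19 cells plated at 250 cells/well and grown 16-20 h, compounds were applied 1 h before ZIKV (2 FFU/cell). Six hours later caspase-3/7 luminescence was recorded.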

Assay [3] can be described thus: qHTS Screen of the MIPE 4.0 Collection Against Ewings Sarcoma (RDES) (AID 1259252). Further: nearly all actives have a fitted effect of over 35% in size. Further: potency means the concentration at half of the fitted maximal effect. To be noted: RD-ES Ewing sarcoma viability, CellTiter-Glo, 48 h; series mostly up to 45.8 µM. The method in brief:
(§1)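 After a 4 h attachment period in RPMI/5% FBS, cells were pin-dosed with test compounds; DMSO served as negative and 9.2 uM bortezomib (final) as positive control. Luminescent CellTiter-Glo signal at 48 h defined viability.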
(In general: In qHTS, concentration-response curves come from the screen itself.)

Assay [4] can be described thus: qHTS Screen of the MIPE 4.0 Collection Against Ewings Sarcoma (TC71) (AID 1259253). Further: nearly all actives have a fitted effect of over 40% in size. Further: potency means the concentration at half of the fitted maximal effect. The note with it: TC71 Ewing sarcoma viability, CellTiter-Glo, 48 h; series mostly up to 45.8 µM. The method in brief:
as §1

Assay [5] in a line: qHTS Screen of the MIPE 4.0 Collection Against Ewings Sarcoma (EW8) (AID 1259255). Further: nearly all actives have a fitted effect of over 35% in size. Further: potency means the concentration at half of the fitted maximal effect. The note with it: EW8 Ewing sarcoma viability, CellTiter-Glo, 48 h; series mostly up to 45.8 µM. The method in brief: as §1
Assay [6] in a line: qHTS Screen of the MIPE 4.0 Collection Against Ewings Sarcoma (TC32) (AID 1259256). Further: nearly all actives have a fitted effect of over 45% in size. Further: potency means the concentration at half of the fitted maximal effect. To be noted: TC32 Ewing sarcoma viability, CellTiter-Glo, 48 h; series mostly up to 45.8 µM. In short, it runs like this:
as §1

Assay [7] is described as follows: Identifying Small Molecule Inhibitors of Pancreatic Cancer Stem Cells (A2780, Spheroid) (AID 1259357).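 Further: compound exposure lasted 48 h before the ATP luminescence read.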 Further: potency means the concentration at half of the fitted maximal effect. To be noted: Potency: A2780 spheroid viability; series mostly up to 46.1 µM. The method in brief:
(§2)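 Adherent (2D) versus sphere (3D) formats; spheres generated 14 d in SCM beforehand. Compound transferred by pin tool after 4 h, 48 h incubation, CellTiter-Glo endpoint.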

The nature of assay [8]: Identifying Small Molecule Inhibitors of Pancreatic Cancer Stem Cells (SN12C, Adherent) (AID 1259358).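 Further: cell survival measured after 48 h of compound exposure.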 Further: potency means the concentration at half of the fitted maximal effect. To be noted: viability/growth inhibition; series mostly up to 46.1 µM. The method in brief:
as §2

The nature of assay [9]: Identifying Small Molecule Inhibitors of Pancreatic Cancer Stem Cells (Panc1, Spheroid) (AID 1259359).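 Further: potency means the concentration at half of the fitted maximal effect; compound exposure lasted 48 h before reading.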 To be noted: Panc1 spheroid cancer stem cell viability; series mostly up to 46.1 µM. The method in brief:
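Monolayer and spheroid cultures are compared. Spheroids form over 14 days in stem cell medium on hydrogel-coated low-attachment plates, then are exposed to compound for 48 h before CellTiter-Glo luminescence.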

With `CC(C)c1ccc(Cn2ccc3c4c(N)nc(NC5CC5)nc4ccc32)cc1`, the Potency entry in [1] and in [2] was “inactive” each time. The Potency is 9.35 µM (active) in assay [3]; 1.05 µM (active) in assay [4]; 3.32 µM (active) in [5]; 1.32 µM (active) in assay [6]; 14.8 µM (active) in [7]; 7.43 µM (active) in assay [8]. For the same molecule, the Potency in assay [9] was 5.26 µM (active).
`O=C(O)[C@H](Cc1c[nH]c2ccccc12)N1C(=O)c2ccccc2C1=O`: the Potency entry in assay [1], in assay [2], in [3], in assay [4], in [5] and in assay [6] was “inactive” in each case. The Potency entry in assay [8] is “inactive”.
Take `COc1cc(C(C)C)c2c(c1)S(=O)(=O)N(COc1cc(=O)n3cccc(OCCN4CCCCC4)c3n1)C2=O`: the Potency result in assay [1], in [2] and in [8] was “inactive” in each case. The Potency is 10.5 µM (active) in assay [3], 18.7 µM (active) in [4], 26.4 µM (active) in [5] and 20.9 µM (active) in assay [6].
With `C[C@]1(CO)CN(c2cc(C(=O)Nc3ccc4c(c3)-c3c(c(C(N)=O)nn3-c3ccc(F)cc3)CC4)c(Cl)cn2)C[C@@]1(C)CO`, the Potency entry in assay [1], in assay [2] and in assay [7] was “inactive” each time. The Potency was 14.8 µM (active) in assay [3]; 13.2 µM (active) in assay [4]; 16.6 µM (active) in [5]; 13.2 µM (active) in assay [6]; 16.6 µM (active) in assay [8].
For `CN1CCC(CNc2ccc3ncc(-c4cccc(OC(F)(F)F)c4)n3n2)CC1`, the Potency entry in assay [1] and in assay [2] was “inactive” throughout. Also, the Potency was 16.6 µM (active) in assay [3]; 16.6 µM (active) in assay [4]; 10.5 µM (active) in [5]; 13.2 µM (active) in assay [6]; 20.9 µM (active) in [8].
In the case of `Cc1ccc(C(N)=O)cc1Nc1nccc(-c2cn(C(C)C)c3cnccc23)n1`, the Potency result in assay [1], in assay [2] and in [8] was “inactive” each time. The Potency in assay [3] is 14.8 µM (active); in [4], 8.33 µM (active); in assay [5], 18.7 µM (active); in assay [6] it was 16.6 µM (active).
On to `CC(=O)OCC(=O)[C@@]1(O)[C@H](C)C[C@H]2[C@@H]3C=C(C)C4=Cc5c(cnn5-c5ccccc5)C[C@]4(C)[C@@H]3[C@@H](O)C[C@@]21C`, for which the Potency entry in [1], in assay [2], in [7] and in assay [8] was “inactive” each time. The Potency is 6.62 µM (active) in [3]; 6.62 µM (active) in assay [4]; 7.43 µM (active) in [5]; 5.9 µM (active) in [6]; 14.8 µM (active) in [9].
Consider `Cc1[nH]c2ccccc2c1CCNCc1ccc(C=CC(=O)NO)cc1`, for which the Potency entry in assay [1] and in assay [2] was “inactive” each time. Further, the Potency in assay [3] is 0.0935 µM (active); in [4], 0.0833 µM (active); in assay [5], 0.0935 µM (active); in assay [6], 0.0469 µM (active); in assay [8] it was 0.235 µM (active); in [9], 0.59 µM (active).
For `CN1CCN(c2cc(C(=O)Nc3ccc4c(c3)-c3c(c(C(N)=O)nn3-c3ccc(F)cc3)CC4)c(Cl)cn2)CC1`, the Potency entry in [1] and in assay [2] was “inactive” throughout. In addition, the Potency was 2.64 µM (active) in assay [3]; 4.18 µM (active) in assay [4]; 20.9 µM (active) in [5]; 13.2 µM (active) in assay [6]; 23.5 µM (active) in assay [9].
As to `Cc1nc(N)ncc1-c1nc(N2CCOCC2)c2sc(C(C)(C)O)cc2n1`, the Potency result in [1] and in [2] was “inactive” throughout. The values for the Potency in [4], in assay [5] and in [6] were 5.9 µM (active), 6.62 µM (active) and 2.35 µM (active), respectively.
Take `COc1cc(Nc2ncc(F)c(Nc3ccc4c(n3)N(COP(=O)(O)O)C(=O)C(C)(C)O4)n2)cc(OC)c1OC`: the Potency entry in assay [1] and in assay [2] was “inactive” throughout. Further, the figures for the Potency in assay [4], in assay [5] and in assay [6] were 16.6 µM (active), 7.43 µM (active) and 3.32 µM (active), respectively.
Take `O=C(NCCS(=O)(=O)c1ccc(C(F)(F)F)cn1)c1ccc(Cl)cc1`: the Potency entry in assay [1], in assay [2], in assay [3], in assay [4], in assay [5] and in assay [6] was “inactive” in each case. For the same molecule, in assay [8], the Potency entry is “inactive”.
Turning to `CC(C)(C)c1cnc(CSc2cnc(NC(=O)C3CCNCC3)s2)o1`, the Potency result in assay [1] and in assay [2] was “inactive” each time. The Potency in [3] was 0.132 µM (active); in assay [4], 0.187 µM (active); in assay [5], 0.148 µM (active); in assay [6], 0.148 µM (active); in [9], 0.418 µM (active).
For `Cn1c2cc(S(C)=O)sc2c2cnn(Cc3cccc(N)c3)c(=O)c21` (centres undefined), the Potency entry in [1], in assay [2], in assay [3], in [4], in assay [5] and in [6] was “inactive” throughout. For the same molecule, in assay [8], the Potency result is “inactive”.
As for `C1Cc2[nH]nc(-c3nn[nH]n3)c2C1`, the Potency result in [1], in assay [2], in assay [3], in assay [4], in assay [5] and in [6] was “inactive” in each case. Further, the Potency entry in assay [8] is “inactive”.
Turning to `CN(C)c1nc(Cc2ccc(NC(=O)c3ccc4ccccc4c3)cc2)nc(Cl)c1CC(=O)O`, the Potency entry in assay [1], in [2], in [4], in [5] and in [6] was “inactive” throughout.
For the molecule `Cc1c(CN2CCN(S(C)(=O)=O)CC2)sc2c(N3CCOCC3)nc(-c3cnc(N)nc3)nc12`, the Potency result in assay [1] and in [2] was “inactive” throughout. The Potency in [4] is 0.0662 µM (active); in assay [5], 0.0662 µM (active); in assay [6], 0.0372 µM (active).
`CC(=O)Nc1nc(C)c(-c2ccc(Cl)c(S(=O)(=O)NCCO)c2)s1`: the Potency result in assay [1] and in assay [2] was “inactive” in each case. In addition, the values for the Potency in [4], in assay [5] and in assay [6] were 14.8 µM (active), 16.6 µM (active) and 10.5 µM (active), respectively.
On to `CC(C)c1ccccc1Cc1cc(C(=O)Nc2ccc(S(=O)(=O)c3ccccc3C(C)(C)C)cc2)c(O)c(O)c1O`, for which the Potency result in [1], in assay [2] and in assay [8] was “inactive” throughout. The Potency was 7.43 µM (active) in assay [3], 7.43 µM (active) in [4], 8.33 µM (active) in [5] and 8.33 µM (active) in assay [6].
